The experiment in a line: JC-1 mitochondrial signal, unstimulated myeloma cells – cell-based, JC-1 fluorescence, RPMI8226, 24 h, 100 nL compound, profiling panel (AID 1169). Note: test concentration not given here. The note with it: JC-1 mitochondrial potential fluorescence, higher = more signal.
For the compound `CO[C@H]1COC(=O)CC=C[C@H](C)[C@H](OC)COC(=O)[C@@H](C)NC(=O)CC=C[C@@H]1C`, the z-score was -0.283.
Consider `CCOC(=O)[C@H](Cc1ccccc1)NC(=O)CCC1CC(OC(=O)NCCc2ccc(F)cc2)CC2(CCCC(COC(=O)NCc3cccc(C(F)(F)F)c3)O2)O1` (stereo partly drawn), for which the z-score was found to be 0.562.
The same measure for `CCOC(=O)NN=C1C[C@@H](O)[C@@H](O)[C@@H]2[C@@H]3C(=O)N(c4ccc(F)cc4F)C(=O)[C@@H]3CC[C@H]12`: 0.14.
The same measure for `C[C@]12CCC3c4ccc(OCC5CO5)cc4CCC3C1CC[C@@H]2O` (stereo partly drawn): 0.0313; for `CCOC(=O)CCN1C(=O)[C@H]2[C@H]3[C@H](O)[C@H](O)CC(=NOCC=C(C)CCC=C(C)C)[C@@H]3CC[C@H]2C1=O`: -0.225.
The same measure for `CCOC(=O)[C@H](Cc1ccccc1)NC(=O)CCC1CC(OC(=O)NCc2cccc3ccccc23)CC2(CCCC(COC(=O)NCCOc3ccccc3)O2)O1` (stereo partly drawn): 0.113; for `CCOC(=O)[C@H](Cc1ccccc1)NC(=O)CCC1CC(OC(=O)NCc2ccc3c(c2)OCO3)CC2(CCCC(COC(=O)NCCc3ccc(Cl)cc3)O2)O1` (stereo partly drawn): -0.162.
As to `O=C(NN=C1C[C@@H](O)[C@@H](O)[C@@H]2[C@@H]3C(=O)N(Cc4ccccc4)C(=O)[C@@H]3CC[C@H]12)OCc1ccccc1`, the z-score is -0.415.
As for `C[C@@H]1CC[C@H]2C(=O)O[C@@H](CN=[N+]=[N-])CN2[C@H]1c1ccc(Br)cc1`, the z-score was -1.18.
The same measure for `COC(=O)CC=C[C@@H](C)[C@@H](C=NOC[C@@H](O)[C@H]1O[C@@H]2OC(C)(C)O[C@@H]2[C@H]1O)OC`: -0.199; for `CC(CCN1CCCc2nc(C)c(C)cc21)=NO[C@H](C)c1cn([C@@H]2COC[C@H]2O)nn1`: 0.641; for `CC(C)(C)N1C(=O)[C@H]2[C@H]3[C@H](O)[C@H](O)CC(=NNC(=O)OCc4ccccc4)[C@@H]3CC[C@H]2C1=O`: -0.368.
For the compound `COc1cccc([C@H]2Oc3ccc(OC)cc3C(=NO[C@@H](C)c3cc(-c4c(C)cc(C)cc4C)no3)[C@@H]2O)c1`, the z-score came to 0.118.
The same measure for `O=C1C2=CC[C@H]3C(=O)N(C[C@@H]4CCCO4)C(=O)[C@H]3[C@H]2[C@H](O)[C@@H]2O[C@H]12`: -0.836; for `CCOC(=O)[C@H](Cc1ccccc1)NC(=O)CCC1CC(OC(=O)NCc2cccc3ccccc23)CC2(CCCC(COC(=O)NCCc3ccc(Cl)cc3)O2)O1` (stereo partly drawn): -0.185.
The same measure for `COC(=O)[C@H](C)NC(=O)CCC1CC(OC(=O)NCc2cccc3ccccc23)CC2(CCCC(COC(=O)NCc3cccc(C(F)(F)F)c3)O2)O1` (stereo partly drawn): -0.742; for `COC(=O)[C@H](C)NC(=O)CCC1CC(OC(=O)NCc2cccc3ccccc23)CC2(CCCC(COC(=O)NCCOc3ccccc3)O2)O1` (stereo partly drawn): -0.458; for `CCOC(=O)CCN1C(=O)[C@H]2[C@H]3[C@H](O)[C@H](O)CC(=O)[C@@H]3CC[C@H]2C1=O`: -0.798.
`C#CCCCON=C1[C@H]2CCn3c(=O)n(Cc4cc5c(cc4Cl)OCO5)c(=O)n3[C@H]2[C@H](O)[C@@H]2O[C@H]12`: the z-score was -0.123.
The same measure for `COC(=O)[C@H](C)NC(=O)CCC1CC(OC(=O)NCCc2ccc(F)cc2)CC2(CCCC(COC(=O)NCCc3ccccc3OC)O2)O1` (stereo partly drawn): 0.0549; for `CCOC(=O)[C@H](Cc1ccccc1)NC(=O)CCC1CC(OC(=O)NCc2ccc3c(c2)OCO3)CC2(CCCC(COC(=O)NCCOc3ccccc3)O2)O1` (stereo partly drawn): -0.0508.
Then `CCOC(=O)CCN1C(=O)[C@H]2[C@H]3[C@H](O)[C@H](O)CC(=NNC(=O)OCC)[C@H]3CC[C@H]2C1=O`, with -0.541.
Turning to `CCN1C(=O)[C@H]2[C@H]3[C@H](O)[C@H](O)CC(=NOCC[C@@H]4C=C[C@H](OC(C)=O)[C@@H](COC(C)=O)O4)[C@@H]3CC[C@H]2C1=O`, the z-score worked out at 0.572.
In turn, `O=C1C2=CC[C@H]3C(=O)N(c4ccc(F)cc4F)C(=O)[C@H]3[C@H]2[C@H](O)[C@@H]2O[C@H]12` displayed a z-score of 0.0423.
Then `COc1ccc(O[C@H]2C=C[C@@H](c3ccccc3)O[C@@H]2COC(=O)CCC(C)=NOC[C@@H](O)COCc2ccco2)cc1`, with -0.313; and `O=C1C[C@@H](O)[C@@H](O)[C@@H]2[C@@H]3C(=O)N(C4CCCCC4)C(=O)[C@@H]3CC[C@@H]12`, with 0.0121; and `CC(CCC(=O)OC[C@H]1O[C@H](C#Cc2ccccc2)C=C[C@@H]1Oc1ccc(C)cc1)=NOC[C@@H](C)[C@H](OCc1ccccc1)C(C)C`, with 1.06.
The same measure for `CC(C)CON=C1C[C@@H](O)[C@@H](O)[C@@H]2[C@@H]3C(=O)N([C@@H](C)c4ccccc4)C(=O)[C@@H]3CC[C@@H]12`: 0.638.

These data come from PubChem BioAssay.
